ChEMBL document CHEMBL1201862, “PubChem BioAssay data set” (2004)
Hit rate of the full screen: of about 400,000 compounds, about 2,100 (0.53%) were called active. Not shown: some 14% with an inconclusive outcome. The rule behind the calls is not given here. What follows is part of a selection rich in actives, with near analogues and random picks from the rest.

Target: Ataxin-2 (Homo sapiens) (UniProt Q99700)
Experiment: qHTS for Inhibitors of ATXN expression.
Type: functional

Sequence of Ataxin-2 (Homo sapiens) (Q99700 whole entry): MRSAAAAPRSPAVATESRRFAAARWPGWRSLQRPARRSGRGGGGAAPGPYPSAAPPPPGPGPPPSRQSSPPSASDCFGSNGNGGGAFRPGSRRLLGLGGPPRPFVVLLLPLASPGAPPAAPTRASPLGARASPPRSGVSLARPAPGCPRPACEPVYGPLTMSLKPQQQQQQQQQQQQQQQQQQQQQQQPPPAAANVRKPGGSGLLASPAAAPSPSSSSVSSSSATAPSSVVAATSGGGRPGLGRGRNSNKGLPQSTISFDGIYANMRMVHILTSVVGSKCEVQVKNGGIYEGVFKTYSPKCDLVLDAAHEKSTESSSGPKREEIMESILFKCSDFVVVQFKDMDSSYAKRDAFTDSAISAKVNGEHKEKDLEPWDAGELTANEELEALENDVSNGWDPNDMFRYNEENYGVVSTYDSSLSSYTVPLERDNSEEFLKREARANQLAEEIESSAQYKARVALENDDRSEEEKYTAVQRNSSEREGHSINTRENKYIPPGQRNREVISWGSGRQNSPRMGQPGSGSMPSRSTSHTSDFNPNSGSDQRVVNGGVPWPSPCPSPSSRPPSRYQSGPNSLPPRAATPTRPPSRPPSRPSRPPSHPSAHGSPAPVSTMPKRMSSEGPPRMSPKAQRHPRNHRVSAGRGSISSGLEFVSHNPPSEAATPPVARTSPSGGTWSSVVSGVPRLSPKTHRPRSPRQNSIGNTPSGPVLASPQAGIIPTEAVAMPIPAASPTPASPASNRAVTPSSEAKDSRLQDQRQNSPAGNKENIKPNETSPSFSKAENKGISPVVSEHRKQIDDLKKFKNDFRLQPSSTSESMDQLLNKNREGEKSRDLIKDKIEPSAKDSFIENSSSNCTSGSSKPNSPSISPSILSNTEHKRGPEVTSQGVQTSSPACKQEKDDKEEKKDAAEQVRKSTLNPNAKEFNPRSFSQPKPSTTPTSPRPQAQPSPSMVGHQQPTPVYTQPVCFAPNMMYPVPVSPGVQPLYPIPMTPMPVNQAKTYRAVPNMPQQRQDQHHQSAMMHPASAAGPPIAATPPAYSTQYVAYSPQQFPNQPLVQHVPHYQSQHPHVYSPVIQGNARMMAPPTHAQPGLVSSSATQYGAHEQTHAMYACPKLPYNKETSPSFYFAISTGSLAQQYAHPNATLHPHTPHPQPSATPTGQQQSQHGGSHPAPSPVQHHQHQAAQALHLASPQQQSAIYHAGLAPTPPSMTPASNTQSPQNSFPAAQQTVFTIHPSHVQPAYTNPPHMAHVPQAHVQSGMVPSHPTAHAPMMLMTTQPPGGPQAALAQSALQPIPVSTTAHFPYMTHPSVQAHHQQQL

| Compound | Potency |
| --- | --- |
| Cc1ccccc1N1CCN(Cc2nc(Cc3ccccc3)no2)CC1 | inactive |
| Cc1ccc(C2=CC(c3ccc(Cl)cc3)n3nc(-c4ccc(C)cc4)nc3N2)cc1 (stereo unspecified) | inactive |
| OCCCc1nc2n(n1)C(c1ccccc1)C=C(c1ccc(F)cc1)N2 (stereo unspecified) | inactive |
| Cc1cccc(-n2nnc(C(=O)N3CCc4ccccc4C3)c2N)c1 | inactive |
| COc1cc2nc(/C=C/c3cc(OC)c(OC)c(OC)c3)sc2cc1SC | inactive |
| COC(=O)C1=CN(CC2CCCO2)C=C(C(=O)OC)C1c1cccc(O)c1 (stereo unspecified) | inactive |
| Cc1cccc(NC(=S)N(CCCN2CCCC2)Cc2cccn2Cc2ccc(Cl)cc2)c1 | 25.1 µM (active) |
| CCCNC(=O)Cn1c(=O)/c(=C\c2ccc(-c3ccc([N+](=O)[O-])cc3)o2)s/c1=C\C(=O)C(C)(C)C | inactive |
| CC1(C)CC(N/C=C2/C(=O)N(Cc3ccc4c(c3)OCO4)C(=O)c3ccccc32)CC(C)(C)N1 | 21.2 µM (active) |
| Cc1ccc(S(=O)(=O)N(Cc2ccccc2)c2ccccc2C(=O)N2CCCCC2)cc1 | 31.6 µM (active) |
| CCCCN(C)S(=O)(=O)c1ccc(C(=O)Nc2sc3c(c2C(N)=O)CC(C)(C)NC3(C)C)cc1 | inactive |
| NNC(=O)c1oc2nc(-c3ccco3)cc(-c3ccco3)c2c1N | inactive |
| C=CC[C@H](CC(=O)N(CCO)Cc1ccccc1)C(=O)N[C@H](COC(=O)[C@@H](CC=C)Cc1ccc(F)cc1)C(C)(C)C | 28.2 µM (active) |
| CCN(CC)c1ccc2cc(C(=O)Nc3ccccn3)c(=O)oc2c1 | inactive |
| O=c1oc2cc(O)ccc2cc1-c1ccc(F)cc1 | inactive |
| Cc1ccc(-n2nc3c(=O)n(C(C)C(=O)NCCc4cccs4)nc(C)c3c2C)cc1 (stereo unspecified) | inactive |
| O=C(N/N=C/c1cc2c3c(c1O)CCCN3CCC2)c1ccccc1O | inactive |
| COc1ccc(C(=O)/C=C/c2ccc(N(C)C)cc2)c(OC)c1 | inactive |
| O=C(OC1CCOC1=O)c1cc(-c2cccs2)nc2ccccc12 (stereo unspecified) | inactive |
| COc1ccccc1CNCC(O)Cn1c2ccccc2c2ccccc21 (stereo unspecified) | 22.4 µM (active) |
| COc1ccc(-c2c(C)c3ccc(O)c(CN4CCCCC4C)c3oc2=O)cc1OC (stereo unspecified) | inactive |
| CCN(CC)S(=O)(=O)c1ccc(N2CCCC2)c(NS(=O)(=O)c2cccs2)c1 | inactive |
| Cc1cc(C)n(-c2ccc(C(=O)Nc3ccc(C)c(S(=O)(=O)N4CCOCC4)c3)cc2)n1 | 12.6 µM (active) |
| S=C(NN=C(c1ccccc1)c1ccccn1)N(Cc1ccccn1)Cc1ccccn1 | 15.8 µM (active) |
| COc1ccc(-c2cc(=O)oc3cc(OC(=O)C4CCCCC4)c(Cl)cc23)cc1 | inactive |
| CCOc1ccc(CN(C)C(=O)CCl)cc1 | 12.6 µM (active) |

| Compound | Potency |
| --- | --- |
| N#C/C(=C\c1ccncc1)c1nc2c(s1)CCCC2 | inactive |
| Nc1nc(O)nc(O)c1N=Cc1ccccc1 | inactive |
| COCC(=O)Nc1nc2n(n1)C(c1ccc(Cl)cc1)CC(c1ccc(OC)cc1)N2 (stereo unspecified) | inactive |
| O=C(COC(=O)c1cc(S(=O)(=O)N2CCCC2)ccc1O)NCCc1ccccc1 | inactive |
| CC1CCN(c2ccc3c(c2)S(=O)(=O)c2cccc(C(=O)O)c2C3=O)CC1 | inactive |
| Cc1cc(N2CCN(C)CC2)nc2ccc(NC(=O)Nc3ccccc3Br)cc12 | 39.8 µM (active) |
| Cc1c(Cc2ccccc2)sc(/N=C/c2c(O)ccc3ccccc23)c1C(N)=O | inactive |
| CCOC(=O)c1c(NC(=O)c2ccc(S(=O)(=O)N3CCCC(C)C3)cc2)sc2c1CC(C)(C)NC2(C)C (stereo unspecified) | inactive |
| Cc1cc(N(CCO)CCO)ccc1C(c1ccc(N(CCO)CCO)cc1C)c1ccccc1Cl | 39.8 µM (active) |
| CN1CCC[C@H]1CCNc1ccc2c(=O)c3ccccc3n(C)c2c1 | inactive |
| Cc1ccccc1NCC(=O)Nc1cc(S(=O)(=O)N2CCCCC2)ccc1C | inactive |
| O=C1OCCN=C1/C=C(\O)c1ccc(Cl)cc1 | inactive |
| N=C(NOC(=O)c1ccccc1)C(Cc1ccccc1)C(=O)NOC(=O)c1ccccc1 (stereo unspecified) | 39.8 µM (active) |
| Cc1ccc(-c2cc(C(=O)NCC3(N(C)C)CCCCC3)c3ccccc3n2)o1 | inactive |
| CC1(Cc2cc(Cl)ccc2C(F)(F)F)C(=O)Nc2ccc(-c3ccc(F)c(Cl)c3)cc21 (stereo unspecified) | 28.2 µM (active) |
| O=C(c1ccccc1)c1ccc2nc(-c3ccco3)c(-c3ccco3)nc2c1 | inactive |
| CCOC(=O)[C@]12CCCC=C1N(Cc1ccc(Cl)cc1Cl)C(=O)[C@H](CC(=O)NCc1ccc(OC)c(OC)c1)C2 | 39.8 µM (active) |
| Oc1c(Br)cc(Cl)cc1/C=N/c1ccc(N2CCOCC2)cc1 | inactive |
| O=C(O)c1ccccc1-c1ccc(/C=C/c2cc(C(F)(F)F)nc(O)n2)o1 | inactive |
| CCOCCCn1c(=N)c(C(=O)NCc2cccnc2)cc2c(=O)n3cc(C)ccc3nc21 | inactive |
| Nc1ccc2nc3c(=O)n(CCc4ccccc4)c(=O)[nH]c3nc2c1 | inactive |
| COc1ccc(OC)c(S(=O)(=O)Nc2ccc(O)c3ccccc23)c1 | 28.2 µM (active) |
| O=C(CCCC(=O)NNC(=O)Nc1ccccc1)NNC(=O)Nc1ccccc1 | inactive |
| CSC1=N/C(=C/c2cccnc2)C(=O)N1Cc1ccccc1 | inactive |
| Cc1ccc(N(Cc2cc3ccccc3nc2O)C(=O)c2cccs2)cc1 | inactive |
| Cc1cccc(COC[C@H](CC(C)C)N2CCN(C(=O)c3ccc(C(F)(F)F)cc3)CCC2=O)c1 | 35.5 µM (active) |

| Compound | Potency |
| --- | --- |
| COc1cc(CNCCc2c[nH]c3ccccc23)ccc1OCc1ccc(F)cc1 | 35.5 µM (active) |
| Fc1ccccc1N1CC(c2ccccc2)C(c2cccs2)=N1 (stereo unspecified) | inactive |
| O=C(CSc1nc(O)c2ccccc2n1)Nc1ccc(N2CCOCC2)c(Cl)c1 | inactive |
| C/C(=N\Nc1nc2ccccc2s1)c1ccc(Br)s1 | inactive |
| COc1ccc(C(=O)NN=C2CCCC2)cc1 | inactive |
| C=CCN(CC=C)C(=O)c1ccc(OC2CCN(S(=O)(=O)N(C)C)CC2)cc1 | inactive |
| Cc1ccc(S(=O)(=O)[N-]c2nc3ccccc3nc2-[n+]2ccn(Cc3ccccc3)c2)cc1 | inactive |
| O=S(=O)(c1ccccc1)N1CCCN(S(=O)(=O)c2ccccc2)CC1 | inactive |
| O=c1[nH]cc(/N=C/c2cc(Cl)cc(Cl)c2O)c(=O)[nH]1 | inactive |
| O=C(COC(=O)Cc1ccsc1)NNC(=O)c1ccccc1 | inactive |
| O=C(CSc1nnc(NC(=O)C2CC2)s1)NCc1cccs1 | inactive |
| CCOc1ccccc1NC(=O)c1cc(SC)ccc1Cl | inactive |
| Cc1cccn2c(=O)c3cc(C(=O)NC4CCCC4)c(=N)n(CC4CCCO4)c3nc12 (stereo unspecified) | inactive |
| Nc1ccc(C(=O)NCc2ccccc2)cc1 | inactive |
| CCCCc1c(-c2ccc(Cl)cc2)ncn1CCc1ccccc1OC | 39.8 µM (active) |
| N=C1c2c(cc(O)n3c2nc2ccccc23)CN1CCN1CCOCC1 | inactive |
| O=C(Nc1nc2ccc([N+](=O)[O-])cc2s1)c1ccc(S(=O)(=O)N2CCCc3ccccc32)cc1 | inactive |
| CCc1nc2c(OCCC3CCCCC3)cccn2c1N(C)C(=O)C1CC1 | 35.5 µM (active) |
| C=C(C(=O)c1ccccc1)C(c1ccccc1)C(C)C(=O)c1ccccc1 (stereo unspecified) | 31.6 µM (active) |
| C=CCSc1nc2c(N)ncnc2n1C1OC(CO)C(O)C1O (stereo unspecified) | inactive |
| COc1ccc(NC(=S)N(CCCN2CCCC2)Cc2cccn2Cc2ccc(Cl)cc2)cc1Cl | 39.8 µM (active) |
| Cc1ccc(S(=O)(=O)N2CCN(C(=O)c3ccccn3)CC2)cc1 | inactive |
| O=C(CCl)Nc1cccc(-c2cnc3ccccc3n2)c1 | 3.98 µM (active) |
| N#Cc1c(N)n(-c2ccccc2)c(=O)c2cc([N+](=O)[O-])ccc12 | inactive |
| C=CC[C@H](CC(=O)N(CCO)Cc1ccccc1)C(=O)N[C@H](COC(=O)[C@@H](CC=C)CC(=O)OC(C)(C)C)c1ccccc1 | 35.5 µM (active) |
| CCOC(=O)CNS(=O)(=O)c1ccc2c3c(cccc13)C(=O)N2CC | inactive |

| Compound | Potency |
| --- | --- |
| CC1=NN(c2ccccc2)C(=O)C1/C=N/c1ccc(N(C)C)cc1 (stereo unspecified) | inactive |
| CCN(CC(=O)NCc1cccs1)S(=O)(=O)c1ccc([N+](=O)[O-])cc1 | inactive |
| O=C1N/C(=C/c2cccn2-c2ccc(F)cc2)C(=O)N1Cc1ccccc1F | inactive |
| COc1cc(/C=C2\CCC/C(=C\c3ccc(O)c(OC)c3)C2=O)ccc1O | 35.5 µM (active) |
| COc1ccc(CSc2nc3ccncc3n2Cc2nc(-c3ccc(OC)c(OC)c3)oc2C)cc1 | 39.8 µM (active) |
| Cc1cc(C)c2c(N)c(C(=O)C(C)(C)C)sc2n1 | inactive |
| Cn1c(=O)c(/C=C/c2ccc(F)cc2)nc2ccccc21 | inactive |
| CC(=O)Nc1ccc(S(=O)(=O)[N-]c2nc3ccccc3nc2-[n+]2ccc(NC(=O)c3ccccc3)cc2)cc1 | inactive |
| SC1=NCN(Cc2ccco2)CN1 | inactive |
| Cc1ccc(NC(=O)C2CCC(C(C)(C)C)CC2)cc1S(=O)(=O)N1CCOCC1 (stereo unspecified) | 31.6 µM (active) |
| O=C(c1nc(-c2ccc(Cl)cc2)n2c1CCCCC2)N1CCN(c2ccc(F)cc2)CC1 | 22.4 µM (active) |
| Cc1ccccc1N1C(=O)C(Cc2ccc(F)cc2)S/C1=C(\C#N)C(N)=O (stereo unspecified) | inactive |
| COc1ccc(CNCCC(c2ccc(OC(C)C)cc2)C(C)C)cc1OC (stereo unspecified) | 25.1 µM (active) |
| CN(C)c1ccc(-c2cc3ccccc3c(=O)o2)cc1 | inactive |
| CCCc1nn(-c2ccc([N+](=O)[O-])cc2)c(O)c1/C=N/CCCn1ccnc1 | inactive |
| O=C1OC(C(=O)Nc2ccc(Cl)c(C(F)(F)F)c2)Cc2ccccc21 (stereo unspecified) | inactive |
| CCc1ccccc1N(CC(=O)NC(C)(C)CC)C(=O)CCC(=O)Nc1nccs1 | inactive |
| CC1=CC2=NC(=O)/C(=C/c3coc4ccccc4c3=O)C(=N)N2O1 | inactive |
| Clc1cccc(Cc2c(-c3ccco3)nc3ccc(Cl)cn23)c1 | 28.2 µM (active) |
| CC(C)N(Cc1ccccc1)C(=O)COC(=O)c1cnc(Cl)c(Cl)c1 | 39.8 µM (active) |
| Cc1ccc(Cn2ncc(Cl)c(Cl)c2=O)cc1 | 39.8 µM (active) |
| O=C(NCCO)/C(=C\c1ccco1)NC(=O)c1cccs1 | inactive |
| COc1ccc(-n2cccc2/C=C/[N+](=O)[O-])cc1 | 31.6 µM (active) |
